Data from ChEMBL document CHEMBL3988442, “University of Dundee, Small-Polar-MMV Screening Library” (2021).
The whole screen tested about 48,000 compounds, of which about 13,000 (27%) showed an effect of 50% or more. The list shows a part of the results.

System: Wolbachia pipientis
Assay: Anti-Wolbachia Cell-Based Screen
Format: functional
Parameters: scale not given: in the data most compounds retested in dose-response had high values
Settings: 5 µM

Row | Structure (SMILES) | Percent Effect
1 | O=C(c1ccc(NCc2ccco2)nc1)N1CCc2ccccc21 | 16.32%
2 | c1nc2n(n1)CC(NCc1nc(-c3ccsc3)no1)CC2 (centres undefined) | -6.7%
3 | CCCNC(=O)CCC(=O)N1CCC(c2n[nH]c(C3CC3)n2)CC1 | -17.72%
4 | Cn1cnc2c1CCN(Cc1nc(-c3ccsc3)no1)C2 | -4.856%
5 | CO[C@@H](C(=O)NC1CCOCC1)c1ccccc1 | -10.4%
6 | CCC(C)N(Cc1ccncc1)Cc1ccccc1Cn1cccn1 (centres undefined) | 4.156%
7 | Cc1cccc(C(=O)NC2CCN(c3cnn(C)c3)C2=O)n1 (centres undefined) | -1.568%
8 | CCc1noc(CNc2cccc(C(=O)N3CCSCC3)c2)n1 | 10.06%
9 | CC(C(=O)N1CCC(Cc2ccc(F)cc2)CC1)n1ccnc1 (centres undefined) | -3.796%
10 | CC1c2ncc(COc3cccnc3)n2CCN1Cc1cnn(C)c1.O=C(O)C(F)(F)F.O=C(O)C(F)(F)F (centres undefined) | 101.1%
11 | CC(C#N)NS(=O)(=O)c1ccc2c(c1)N(C)CCC2 (centres undefined) | -3.388%
12 | COc1ccc(Cl)cc1CNC(=O)CN1CCC2(CCOC2)C1 (centres undefined) | 5.478%
13 | Cc1cc(F)ccc1S(=O)(=O)N1C[C@@H](C)[C@@](C)(O)C1 | 6.812%
14 | CCC1CN(C(=O)COc2ccc(C(=O)NC3CC3)cc2)CCO1 (centres undefined) | -23.61%
15 | COc1ccc(C(=O)N(C)Cc2cccc(C#N)c2)c(OC)c1OC | 5.74%
16 | O=C(NCCc1nc(-c2ccccn2)no1)c1ccc(C2CCCO2)s1 (centres undefined) | 1.168%
17 | O=C(c1ccc2c(c1)CCC2)N1CCN(c2ccc(Cl)cn2)CC1 | -15.66%
18 | O=C1Nc2ccccc2C1C1CCN(C(=O)C2CC2)CC1 (centres undefined) | -3.481%
19 | COc1ccc(C)cc1-n1cnnc1C1CCOCC1 | 1.298%
20 | CN(C)C(C(=O)N1CCSCC1)c1ccccc1F (centres undefined) | 0.1762%
21 | CC(C(=O)Nc1ncccn1)N1CCC(n2ccnc2)CC1 (centres undefined) | -2.043%
22 | CSCC(=O)N1C[C@H]2CC[C@@H]1CN(Cc1ccccc1)C2 | -24.58%
23 | CS(=O)(=O)N1CCN(C(=O)c2ccco2)[C@H]2CS(=O)(=O)C[C@H]21 | -4.132%
24 | Cc1nnc([C@H]2CC[C@@H]3[C@@H](CCN3CC3CCOCC3)O2)o1 | -4.928%
25 | Cc1ccc(C(CNC(=O)c2cc(CC(C)C)nn2C)N(C)C)cc1 (centres undefined) | -5.66%

Row | Structure (SMILES) | Percent Effect
26 | CSCC(C)(O)CNC(=O)c1ccc(F)cc1Cl (centres undefined) | 16.17%
27 | Cn1cnc(S(=O)(=O)NCCN2CCCCCC2)c1Cl | 104.3%
28 | COc1cc(CN(C)C(=O)Cc2c(C)nn(C)c2C)ccc1OC(F)F | -29.22%
29 | CSc1nnc(CC2CCN(C(=O)COc3cccnc3)CC2)n1C | 8.261%
30 | CC(C)(O)CN1CCN(C(=O)c2cccnc2O)CC1 | -5.606%
31 | O=C(NC1CC1)C1CCc2nnc(-c3cccnc3)n21 (centres undefined) | 102.7%
32 | O=C1CCCN1Cc1nnc2n1CCCN(C(=O)c1ccco1)C2 | 122.9%
33 | CCOCC(=O)NCCc1nc(C2CC2)cc(C(F)(F)F)n1 | 130.2%
34 | O=C(COC1CCOC1)N(CC(F)F)c1cccc(Cl)c1 (centres undefined) | -1.811%
35 | Cc1csc(CNC(=O)Cc2ccc3c(c2)OCCO3)n1 | -1.573%
36 | CN(C)C(=O)c1nc2c(s1)CCCN2Cc1ccccc1 | -4.503%
37 | CN(C)CCN1CCC2(CCN(C(=O)c3cccnc3)CC2)C1=O | 114%
38 | Cn1cccc1C(=O)N1CCCCC1c1[nH]ncc1S(C)(=O)=O (centres undefined) | 102.3%
39 | CC(C)NC(=O)C1CCc2nnc(CNC(=O)C3CC3)n21 (centres undefined) | 113.3%
40 | O=C(NCc1cccnc1)[C@@H]1C[C@H]2[C@H](CCN2c2ncc(F)cn2)O1.O=C(O)C(F)(F)F.O=C(O)C(F)(F)F | -1.497%
41 | NC(=O)COc1ccc(CN2CCC(O)(CN3CCCCC3)C2)cc1Cl (centres undefined) | -2.336%
42 | O=C(NCCOc1ccc2c(c1)OCO2)N1CCCC(CO)C1 (centres undefined) | 85.49%
43 | CCN(CC)C(=O)Cn1nc(C(C)C)c2cnn(C(C)(C)C)c2c1=O | 8.022%
44 | Cc1ccc(NC2CCN(C(=O)Cc3cccs3)CC2)nn1 | 103.9%
45 | Cc1ccc(C(=O)NCCCn2cccn2)c(=O)[nH]1 | 22.25%
46 | CN(Cc1ccc(F)cc1)C(=O)CN1CCCCC1Cn1cncn1 (centres undefined) | -13.17%
47 | COc1ccc(C(=O)N(Cc2cnn(C)c2)C(C)C)cc1Br | 9.999%
48 | O=C1CCc2cc(S(=O)(=O)NCc3cc4n(n3)CCNC4)ccc2N1 | -63.18%
49 | CC(=O)Cn1nc(-c2ccccc2F)ccc1=O | 119.2%
50 | CNc1cc2c(nn1)CCN(C(=O)c1ccc3c(c1)OCO3)C2 | 105.8%

Row | Structure (SMILES) | Percent Effect
51 | OCC1(CCOc2ccccc2)CCCN(c2ccc(Cl)cn2)C1 (centres undefined) | 19.44%
52 | COc1ccc2c(c1)CCCN2C(=O)NCCc1cnn(C)c1 | -4.065%
53 | O=C(Cn1ccc2ccccc21)Nc1cc(N2CCCC2)ncn1 | -7.456%
54 | Cc1cnc(CNc2c(F)cccc2-n2cccn2)o1 | -16.45%
55 | O=C(O)C(F)(F)F.O=C(O)C(F)(F)F.O=C(O)CN1CCCC2(CCN2Cc2cccc(F)c2)C1 (centres undefined) | 109.4%
56 | Cc1cnn(CC2CCCN2c2ncnc3ccccc23)c1 (centres undefined) | -22.63%
57 | O=C(c1n[nH]c2c1CCC2)N1CCCC1c1nc(-c2ccccn2)no1 (centres undefined) | 14.67%
58 | CCc1ccc(C(=O)O)cc1S(=O)(=O)Nc1ccc(=O)n(C)c1 | -7.326%
59 | COCc1cncc2c1CCN(C(=O)c1cccc(C#N)c1)C2.O=C(O)C(F)(F)F | 95.5%
60 | NC(=O)C1CCN(CCc2ccc(NC(=O)C3CCC3)cc2)CC1 | -0.7709%
61 | Cc1nnsc1C(=O)N1CCCCC1c1cc2nc(C)c(C)c(O)n2n1 (centres undefined) | 136.2%
62 | CC(C)OCCCNC(=O)CS(=O)(=O)Cc1cccc(Cl)c1 | 109.4%
63 | Cn1ccnc1COc1ccc(NC(=O)C2CCCO2)cc1 (centres undefined) | -13.75%
64 | Cc1cnn(CCNCc2c(C)nn(Cc3ccccc3)c2C)c1 | -5.977%
65 | COc1ccc(O[C@H]2COCCN(Cc3c[nH]c4ccccc34)C2)cc1 | 17.89%
66 | COc1ccc(C(C(=O)O)N2CCN(C3CCCC3)CC2)cc1C (centres undefined) | 19.06%
67 | COc1ccc2c(c1)CC(NCCCn1nc(C)nc1C)CC2 (centres undefined) | 101%
68 | Cc1ccc(C(=O)NS(=O)(=O)c2ccccc2C)c(=O)[nH]1 | -8.925%
69 | N#CCC(=O)NCc1nnc2n1CCN(Cc1cccs1)C2 | 6.584%
70 | Cl.c1cc(NCc2ccncc2)nc(C2CCCNC2)c1 (centres undefined) | 93.58%
71 | c1ccc2c(c1)CN(c1ncnc3sc4c(c13)CCNC4)CCO2 | -13.02%
72 | Cc1cc(CNc2ccnn2CC(C)C)ccc1-n1cncn1 | -23.25%
73 | COCCNC(=O)CN(C)CCn1nc2ccccn2c1=O | 81.18%
74 | CN(C)[C@@H]1CN(Cc2ccc(O)cc2)C[C@H]1c1cn(C)c2ccccc12.Cl | 86.16%
75 | Cc1ccc(C(C)(O)CNC(=O)c2scnc2C)o1 (centres undefined) | -6.969%

Row | Structure (SMILES) | Percent Effect
76 | CS(=O)(=O)NCc1cc2n(n1)CCCN(Cc1cc3ccccc3o1)C2 | 0.8182%
77 | Cc1nsc(NCCNS(=O)(=O)c2cccc(Cl)c2)n1 | 1.185%
78 | COc1ccc(C(=O)NCc2cccnc2N2CCOCC2)o1 | -8.247%
79 | O=C(O)CC[C@@H]1CN(c2ncnc3[nH]ccc23)CC[C@@H]1N1CCOCC1 | -3.371%
80 | COc1cccc(-c2nc(C)c(C(=O)NC(CO)CCSC)s2)c1 (centres undefined) | -11.86%
81 | CC(C)COCC1CN(Cc2ccsc2)Cc2ncn(C)c21 (centres undefined) | 90.56%
82 | O=C(NCC(O)COc1ccccc1)C1(c2ccc(F)cc2)CC1 (centres undefined) | -6.241%
83 | COCC1(CNC(=O)[C@@]23CNC[C@@H]2CN(C2CCCC2)C3)CC1 | -67.22%
84 | Cc1nn(C)c2nc(N3CCC(C(O)Cc4ccccc4)CC3)sc12 (centres undefined) | -11.76%
85 | COc1cccc(S(=O)(=O)CCNCCn2cccn2)c1 | 2.314%
86 | Cc1nc(C2CCCN(C(=O)c3ccncc3)C2)c2sccn12 (centres undefined) | 112%
87 | O=C(CNC(Cn1cccn1)c1ccccc1)Nc1cnccn1 (centres undefined) | 104.7%
88 | CCn1cc(CNC(C)c2noc(-c3ccc(Cl)cc3)n2)cn1 (centres undefined) | 5.108%
89 | CN(C)C(=O)C1CN(Cc2cccs2)CCN(S(C)(=O)=O)C1 (centres undefined) | 110.5%
90 | O=C1NC(C(=O)NCc2cccnc2Oc2ccccc2F)CO1 (centres undefined) | 117.3%
91 | CCC(=O)N(C)Cc1cccc(OC(C)C)c1 | -5.096%
92 | Cc1ccccc1-c1cc(NC(=O)Cn2ccccc2=O)n(C)n1 | -15.16%
93 | NC(=O)N1CCCN(C2CCCCc3ccccc32)CC1 (centres undefined) | -4.011%
94 | CC(=O)NCCc1ccc(S(=O)(=O)N(C)C(C)C(C)(C)C)s1 (centres undefined) | -15.89%
95 | COc1ccccc1-c1cc(C(F)(F)F)c2c(C)nn(CC(=O)O)c2n1 | -3.37%
96 | CCc1nnc2n1CCN(CC(=O)Nc1sccc1C#N)C2 | 8.043%
97 | CCn1ncc2c1C(COC)CN(S(=O)(=O)C1CC1)C2 (centres undefined) | -7.886%
98 | CCC(=O)Nc1ccccc1Sc1nc(Br)nn1C | 107.5%
99 | O=C(NCC(c1ccc(F)cc1)N1CCOCC1)Nc1cn[nH]c1 (centres undefined) | 114.1%
